Results from PubChem BioAssay AID504727 (Broad Institute, 2011).
Calls of active or inactive are those of the source.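 The calls were made as follows: active = fitted half-maximal concentration AC50 at or below ten times the highest valid tested dose, with signal falling as DNA is displaced (actives reach about 34 µM in these data); inconclusive = flat fit at moderate signal loss, or poor fit quality; inactive = the rest, including signal rising instead of falling.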

Assay: DNA intercalators displacing acridine orange, dose response, artefact control for KSHV LANA DNA-binding inhibitor project, biochemical, fluorescence polarization, cherry-picked samples, set 2 (AID 504727)
Conditions: AC50: Acridine orange-DNA displacement; series mostly up to 35 µM

Which AC50 does the source give for COc1ccc(N=Nc2nc3ccc(Br)cc3n2C)cc1 here?
The AC50 was “inactive”.

Which AC50 does the source give for NS(=O)(=O)c1ccc(N=Nc2c[nH]c(=O)c(O)c2)cc1 here?
The AC50 was 15.8 µM (active).

With OCCN(CCO)c1nc(N2CCCCC2)c2nc(N(CCO)CCO)nc(N3CCCCC3)c2n1 as the compound, how does the AC50 read?
Its AC50 is 8.59 µM (active).

Which AC50 does the source give for O=C(Cn1ncc(N2CCCC2)c(Cl)c1=O)c1ccc(Cl)cc1 here?
Its AC50 is “inactive”.

For CCc1sc(C(=O)NNC(=O)CNC(=O)c2ccccc2F)cc1C, which AC50 is on record?
Its AC50 is “inactive”.

Which AC50 does the source give for O=C(OCCN1C(=O)c2cccc3c(N4CCOCC4)ccc(c23)C1=O)c1ccc(Cl)cc1 here?
The AC50 was 18.5 µM (active).

Which AC50 does the source give for CC1CCCN(C(=O)C(=O)c2cn(CC(=O)N3CCCCCC3)c3ccccc23)C1 (stereo not drawn) here?
The AC50 was “inactive”.

Which AC50 does the source give for Cc1cc(=O)c2c([nH]1)c(C)cc1[nH]c(C)c(C)c12 here?
The AC50 was “inactive”.

With COc1ccc(Cn2nnc3c(=O)[nH]c(C4CCCN(C(=O)c5ccccc5)C4)nc32)cc1 (stereo not drawn) as the compound, how does the AC50 read?
Its AC50 is “inactive”.

For COC(=O)C(NC(=O)C(C)NC(=O)OCc1ccccc1)C(C)C (stereo not drawn), which AC50 is on record?
The AC50 was > 35 µM (inactive).

With N=C1/C(=C\c2ccc(Br)o2)C(=O)N=C2SC(CC(=O)N3CCOCC3)=NN12 as the compound, how does the AC50 read?
The AC50 was “inactive”.

Which AC50 does the source give for NC(=S)NN=Cc1ccc(-c2ccc(S(=O)(=O)Nc3ncccn3)cc2)o1 here?
Its AC50 is “inactive”.

With Nc1nc(-c2ccc(C(=O)O)cc2)cs1 as the compound, how does the AC50 read?
Its AC50 is “inactive”.

Which AC50 does the source give for CC(C)(C)OC(=O)N1CCC[C@H]1c1nnc(SCc2cccc(Cl)c2)o1 here?
The AC50 was “inactive”.

With CCOc1ccccc1N1CCN(C(=O)c2ccc3nc(N)sc3c2)CC1 as the compound, how does the AC50 read?
The AC50 was “inactive”.

Which AC50 does the source give for NC(=O)C1(N2CCCCC2)CCN(Cc2ccc(Br)cc2)CC1 here?
Its AC50 is “inactive”.

For O=C(CN1CC[C@@]2(O)CCCC[C@H]2[C@@H]1c1ccc(F)cc1)NCc1ccco1, which AC50 is on record?
Its AC50 is “inactive”.

For O=C(/C=N/NC(=O)c1ccc(Cl)cc1Cl)c1ccccc1, which AC50 is on record?
The AC50 was “inactive”.

For Cc1sc2nnn(CC(=O)N3CCN(C(=O)c4ccco4)CC3)c(=O)c2c1C, which AC50 is on record?
The AC50 was “inactive”.

For C=CCN1C(=O)/C(=c2\sc3nc(=O)c(Cc4ccccc4Cl)nn3c2=O)c2ccccc21, which AC50 is on record?
Its AC50 is “inactive”.

Which AC50 does the source give for O=C(CSc1cccc2cccnc12)N/N=C/c1ccc(O)cc1 here?
Its AC50 is “inactive”.

Which AC50 does the source give for CCOc1ccc2noc3c2c1C(=O)c1ccccc1-3 here?
The AC50 was 0.728 µM (active).

For CC(=O)Oc1ccc2c(c1)Oc1cc(OC(C)=O)ccc1C21OC(=O)c2ccccc21, which AC50 is on record?
The AC50 was 8.39 µM (active).

For O=C(OCCN1C(=O)c2cccc3c(N4CCOCC4)ccc(c23)C1=O)c1ccc(Cl)cc1Cl, which AC50 is on record?
Its AC50 is 5.25 µM (active).

For CC(C)Cn1c(N)c(C(=O)CSc2nnc(-c3ccco3)n2C)c(=O)n(C)c1=O, which AC50 is on record?
Its AC50 is “inactive”.

For COc1ccc2[nH]c3c(C)c4cc[n+](C)cc4c(C)c3c2c1, which AC50 is on record?
Its AC50 is 2.53 µM (active).

Which AC50 does the source give for Cc1c(C)n(Cc2ccccc2)c2ncnc(Cl)c12 here?
Its AC50 is “inactive”.

Which AC50 does the source give for O=S(=O)(NCc1cccnc1)c1ccc(Cl)s1 here?
Its AC50 is “inactive”.

Which AC50 does the source give for Cc1ccc(NC(=O)CN(C)C(=O)c2nn(C)c(=O)c3ccccc23)cc1 here?
Its AC50 is “inactive”.

For CC(=O)Nc1ccc(S(=O)(=O)Nc2ccccc2N2CCOCC2)cc1, which AC50 is on record?
The AC50 was “inactive”.

Which AC50 does the source give for O=C(O)CCN1C(=O)/C(=C\c2ccc(-c3nc4ccccc4s3)o2)SC1=S here?
The AC50 was “inactive”.

With CC1=C(O)C(=O)C(C2=C(O)C(=O)C(C)=C(O)C2=O)=C(O)C1=O as the compound, how does the AC50 read?
Its AC50 is “inactive”.

With Cc1ccc(NC(=O)c2ccc(Cl)c(S(=O)(=O)N3CCc4ccccc43)c2)nc1 as the compound, how does the AC50 read?
Its AC50 is “inactive”.

Which AC50 does the source give for CC1=[N+](C)N(c2ccccc2)C(=O)C1N=C/C=C/c1ccccc1 (stereo not drawn) here?
The AC50 was “inactive”.

For N#CC1=C(N)Oc2ccc3ccc(O)cc3c2C1c1ccsc1 (stereo not drawn), which AC50 is on record?
The AC50 was “inactive”.

For CC(=O)N/C(=C/c1ccc(OS(=O)(=O)c2ccc(C)cc2)cc1)C(=O)Nc1ccc(C(=O)O)cc1, which AC50 is on record?
The AC50 was “inactive”.

Which AC50 does the source give for Cc1ccc(C)c(OCC(=O)N(Cc2nnc(-c3ccccc3Cl)o2)C2CC2)c1 here?
Its AC50 is “inactive”.

With Cc1cc2nc(SCCN3CCOCC3)[nH]c2cc1C as the compound, how does the AC50 read?
Its AC50 is “inactive”.
